Laboratory results from PubChem BioAssay.
Unmarked numbers belong to inactive results. For some of these results: Measured potencies and affinities stand elsewhere. Activity calls are given as the source filed them. Unless noted, how the calls were made is not given here.

Experiments:
[1] = antimalarial activity against Dd2 strain (AID 2302;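 active means growth inhibition above 50% at the single 2 µM test dose, taken to imply half-maximal potency below 2 µM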;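 further: 0% = DMSO untreated growth and 100% = chloroquine plus artemisinin killed control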); settings: P. falciparum Dd2 in RBCs, LDH growth readout, 72 h; at 2 µM; hits give high values
[2] = human hepatoma cell viability loss – ATP luminescence, cytotoxicity control for P. falciparum antimalarial project, primary screen (AID 2303;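 active means inhibition above 50%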;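 further: 0% = DMSO wells and 100% = digitonin-killed cells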); settings: HepG2 viability, 24-48 h, at 10 µM, hits give high values
[3] = target: L-lactate dehydrogenase (Plasmodium falciparum (isolate CDC / Honduras)) (UniProt Q27743); assay: PfLDH activity inhibition – cell lysate, 3D7 strain, counter-screen for P. falciparum growth inhibition project (AID 2304);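 further: 0% = vehicle and 100% = reference inhibitor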; settings: P. falciparum 3D7 crude extract, LDH APAD/NBT absorbance; at 2 µM; hits give high values
Sequence of L-lactate dehydrogenase (Plasmodium falciparum (isolate CDC / Honduras)) (Q27743 whole entry, looked up): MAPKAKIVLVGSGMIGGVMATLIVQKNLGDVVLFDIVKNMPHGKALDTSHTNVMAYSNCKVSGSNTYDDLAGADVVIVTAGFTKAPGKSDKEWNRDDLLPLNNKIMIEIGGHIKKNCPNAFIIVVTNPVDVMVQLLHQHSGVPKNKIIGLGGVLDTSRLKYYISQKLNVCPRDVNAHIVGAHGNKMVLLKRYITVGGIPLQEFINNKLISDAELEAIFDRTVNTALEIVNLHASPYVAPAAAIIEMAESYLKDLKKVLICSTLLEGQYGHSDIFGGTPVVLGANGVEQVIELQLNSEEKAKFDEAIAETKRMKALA

[4] = inhibition of 3D7 malaria parasite growth – strain 3D7 (AID 2306);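 further: 0% = DMSO wells and 100% = chloroquine plus artemisinin control wells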; settings: P. falciparum 3D7 erythrocytic growth, LDH absorbance, 72 h; at 2 µM; hits give high values
[5] = target: Calcium-dependent protein kinase 1 (Plasmodium falciparum (isolate 3D7)) (UniProt P62344); assay: PfCDPK1 kinase inhibitors, biochemical, TCAMS library (AID 1159585; cut-off not given, nearly all actives have IC50 up to about 0.98 µM;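 further: inhibitors leave more ATP so luminescence rises with inhibition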); settings: recombinant PfCDPK1, Kinase-Glo ATP depletion luminescence
Sequence of Calcium-dependent protein kinase 1 (Plasmodium falciparum (isolate 3D7)) (P62344 whole entry, looked up): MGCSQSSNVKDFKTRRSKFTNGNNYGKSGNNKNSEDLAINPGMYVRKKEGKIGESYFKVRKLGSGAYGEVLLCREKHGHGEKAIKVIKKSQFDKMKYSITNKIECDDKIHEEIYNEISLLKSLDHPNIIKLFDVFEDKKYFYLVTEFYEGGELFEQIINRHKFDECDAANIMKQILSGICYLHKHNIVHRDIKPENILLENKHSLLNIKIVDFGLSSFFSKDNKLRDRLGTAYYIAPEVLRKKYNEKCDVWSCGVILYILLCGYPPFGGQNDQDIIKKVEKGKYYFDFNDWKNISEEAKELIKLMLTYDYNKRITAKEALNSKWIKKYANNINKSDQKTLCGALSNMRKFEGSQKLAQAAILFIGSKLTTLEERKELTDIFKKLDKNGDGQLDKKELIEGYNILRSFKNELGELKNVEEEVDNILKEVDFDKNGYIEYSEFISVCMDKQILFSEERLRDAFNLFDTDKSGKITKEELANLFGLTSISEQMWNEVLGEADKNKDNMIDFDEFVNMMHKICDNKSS

[6] = target: Plasmodium falciparum protein kinase 6 (PK6, PF3D7_1337100) (UniProt Q8IDW1); assay: PfPK6 kinase inhibitors, biochemical, TCAMS library (AID 1159586); settings: recombinant PfPK6, Kinase-Glo ATP depletion luminescence
Sequence of Plasmodium falciparum protein kinase 6 (PK6, PF3D7_1337100) (Q8IDW1 1-305): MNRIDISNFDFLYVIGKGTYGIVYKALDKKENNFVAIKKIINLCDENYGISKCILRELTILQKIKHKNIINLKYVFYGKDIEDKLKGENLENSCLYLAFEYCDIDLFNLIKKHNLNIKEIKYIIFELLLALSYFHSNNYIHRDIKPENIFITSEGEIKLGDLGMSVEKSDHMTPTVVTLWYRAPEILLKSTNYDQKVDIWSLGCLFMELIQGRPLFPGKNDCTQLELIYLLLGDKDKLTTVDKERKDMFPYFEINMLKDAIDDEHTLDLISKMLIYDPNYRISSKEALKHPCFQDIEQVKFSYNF

[7] = target: Protein kinase 7 (PK7), Plasmodium falciparum 3D7 (PF3D7_0213400) (UniProt Q7YTF7); assay: inhibition of Plasmodium PK7 catalytic activity – biochemical, TCAMS antimalarial set, Kinase-Glo luminescence (AID 1159587); settings: recombinant PfPK7, Kinase-Glo ATP depletion luminescence
Sequence of Protein kinase 7 (PK7), Plasmodium falciparum 3D7 (PF3D7_0213400) (Q7YTF7 1-343): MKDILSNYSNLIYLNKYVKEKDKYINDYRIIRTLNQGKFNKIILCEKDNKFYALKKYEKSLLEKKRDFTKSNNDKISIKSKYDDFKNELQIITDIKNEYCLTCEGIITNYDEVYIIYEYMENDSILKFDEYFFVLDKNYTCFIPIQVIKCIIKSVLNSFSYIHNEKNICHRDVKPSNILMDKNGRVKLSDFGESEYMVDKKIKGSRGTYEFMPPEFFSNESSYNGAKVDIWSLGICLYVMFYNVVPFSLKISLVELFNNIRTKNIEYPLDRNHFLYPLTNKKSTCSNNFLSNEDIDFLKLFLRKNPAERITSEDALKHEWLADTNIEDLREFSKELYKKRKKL

[8] = target: Calcium-dependent protein kinase 4 (Plasmodium falciparum (isolate 3D7)) (UniProt Q8IBS5); assay: PfCDPK4 kinase inhibitors, biochemical, TCAMS library (AID 1159588; cut-off not given, nearly all actives have IC50 up to about 0.91 µM); settings: recombinant PfCDPK4, Kinase-Glo ATP depletion luminescence
Sequence of Calcium-dependent protein kinase 4 (Plasmodium falciparum (isolate 3D7)) (Q8IBS5 whole entry, looked up): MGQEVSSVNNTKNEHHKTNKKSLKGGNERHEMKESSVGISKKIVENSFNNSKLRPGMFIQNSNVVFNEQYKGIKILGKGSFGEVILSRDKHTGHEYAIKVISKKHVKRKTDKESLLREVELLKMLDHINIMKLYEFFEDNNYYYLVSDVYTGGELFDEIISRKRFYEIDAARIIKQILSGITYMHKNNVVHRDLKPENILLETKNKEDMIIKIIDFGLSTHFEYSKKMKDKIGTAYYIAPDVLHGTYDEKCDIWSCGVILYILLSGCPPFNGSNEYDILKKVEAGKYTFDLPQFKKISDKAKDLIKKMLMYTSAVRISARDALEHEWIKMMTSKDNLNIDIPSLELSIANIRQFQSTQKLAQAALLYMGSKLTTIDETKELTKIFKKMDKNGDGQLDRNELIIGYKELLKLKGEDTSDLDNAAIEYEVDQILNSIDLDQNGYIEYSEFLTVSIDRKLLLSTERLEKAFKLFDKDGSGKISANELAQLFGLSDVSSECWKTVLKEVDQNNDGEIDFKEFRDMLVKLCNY

| Structure (SMILES) | growth inhibition [1] | inhibition [2] | inhibition [3] [%] | growth inhibition [4] | outcome [5] | outcome [6] | outcome [7] | outcome [8] |
| --- | --- | --- | --- | --- | --- | --- | --- | --- |
| CN(C)S(=O)(=O)c1cc(-c2ccc3nccc(-c4cccc(S(N)(=O)=O)c4)c3c2)cnc1N | 98% (active) | 35% | -2 | 100% (active) | inactive | inactive | inactive | inactive |
| Cc1cc(C2CCN(CCCCNC(=O)c3ccc(-c4ccc(C#N)cc4)cc3)CC2)c(C)cc1O | 96% (active) | 27% | 3 | 96% (active) | inactive | inactive | inactive | inactive |
| CC(C)(C)CCN1CCC(CNC(=O)c2cc(-c3cccc(Cl)c3)cs2)C1 (stereo not drawn) | 13% | 50% (active) | 3 | 99% (active) | inactive | inactive | inactive | inactive |
| CCN(CC)CCCCNc1cc(-c2[nH]c(-c3c(Cl)cccc3Cl)nc2-c2ccc3cc(OC)ccc3c2)ccn1 | 93% (active) | 23% | -5 | 95% (active) | inactive | inactive | inactive | inactive |
| COc1ccc(CN2CCCN(Cc3cccc(NC(=O)c4ccc(-c5ccccc5)cc4)c3)CC2)cc1 | 24% | 37% | 1 | 94% (active) | inactive | inactive | inactive | inactive |
| COc1cc2ccccc2cc1OCCCN1CCN(CC(c2ccc(F)cc2)N2CCN(C(C)C)CC2)CC1 (stereo not drawn) | 92% (active) | 72% (active) | -3 | 100% (active) | inactive | inactive | inactive | inactive |
| N#CCCN1CCN(Cc2ccc(-c3ccc(-c4nc5ccc(F)cc5[nH]4)s3)cc2)CC1 | 38% | 58% (active) | 6 | 99% (active) | inactive | inactive | inactive | inactive |
| CC(=O)Nc1ccc(NC(=O)c2cc(-c3ccc(C)cc3O)n[nH]2)cc1 | 78% (active) | -3% | -6 | 101% (active) | inactive | inactive | inactive | inactive |
| O=c1[nH]c(NCCCNCc2cc3c(Cl)cc(Cl)cc3[nH]2)nc2ccsc12 | 11% | 62% (active) | 0 | 96% (active) | inactive | inactive | inactive | inactive |
| O=C(Nc1ccc(-c2ccccc2)cc1)Nc1cccc(Cn2ncc(N3CCCNCC3)c(Cl)c2=O)c1 | 52% (active) | 14% | -1 | 102% (active) | inactive | inactive | inactive | inactive |
| OC(CNCc1ccccc1Oc1ccccc1)c1cc(Br)cs1 (stereo not drawn) | 79% (active) | -13% | -4 | 94% (active) | inactive | inactive | inactive | inactive |
| NOCCCCOc1ccc(Br)cc1 | -1% | 0% | -2 | 99% (active) | inactive | inactive | inactive | inactive |
| COc1ccc2[nH]cc(C3CCN(CCCCNC(=O)c4ccc(NC(=O)c5ccc(Cl)cc5)cc4)CC3)c2c1 | 16% | 17% | 3 | 98% (active) | inactive | inactive | inactive | inactive |
| CCOc1ccc(-c2nonc2NC(=O)c2ccccc2F)cc1OCC | 100% (active) | -8% | 0 | 90% (active) | inactive | inactive | inactive | inactive |
| CC[C@H]1CN2CCc3c([nH]c4ccccc34)[C@@H]2C[C@@H]1CC1c2cc(OC)c(OC)cc2CCN1C (stereo partly drawn) | 45% | 31% | 5 | 85% (active) | inactive | inactive | inactive | inactive |
| Cc1cccc2[nH]c(-c3cccc(-c4cccc(NC(=O)C(C)CN(C)C)c4)c3)nc12 (stereo not drawn) | 97% (active) | 16% | -3 | 101% (active) | inactive | inactive | inactive | inactive |
| O=C(NCC1CCC(C(=O)NCCN2CCCCC2)CC1)c1ccc(O)c(-c2ccc(Cl)c(Cl)c2)c1 (stereo not drawn) | 22% | -5% | -1 | 91% (active) | inactive | inactive | inactive | inactive |
| COc1cc(NC(=O)N2CCc3ccc(OCCN4CCCCC4)cc32)cc(C(F)(F)F)c1 | 93% (active) | 9% | 6 | 101% (active) | inactive | inactive | inactive | inactive |
| O=C(/C=C/c1ccc(Cl)c(Cl)c1)NCCCCCCN1CCN(C(=O)Nc2cccc(Cl)c2)CC1 | 2% | 33% | -3 | 85% (active) | inactive | inactive | inactive | inactive |
| CN(C)c1ccc(C(c2ccc(N(C)C)cc2)c2cc([N+](=O)[O-])ccc2Cl)cc1 | 67% (active) | 0% | 7 | 96% (active) | inactive | inactive | inactive | inactive |
| COc1ccc(-c2ccc(CNC3Cc4ccccc4C3)cc2)cc1S(=O)(=O)NCCN1CCCC1 | 99% (active) | 30% | 3 | 100% (active) | inactive | inactive | inactive | inactive |

| Structure (SMILES) | growth inhibition [1] | inhibition [2] | inhibition [3] [%] | growth inhibition [4] | outcome [5] | outcome [6] | outcome [7] | outcome [8] |
| --- | --- | --- | --- | --- | --- | --- | --- | --- |
| CC(=O)C=C1CC(=O)N(C[C@@H](O)[C@H]2O[C@@H]3OC(C)(C)O[C@@H]3[C@H]2O)c2ccccc2N1 | 2% | -8% | 3 | 90% (active) | inactive | inactive | inactive | inactive |
| Cc1cc(=O)c(-c2ccc(OCCSc3ccc(C(F)(F)F)cn3)cc2)c(C)[nH]1 | 96% (active) | 2% | 7 | 97% (active) | inactive | inactive | inactive | inactive |
| COc1ccc(CC(=O)Nc2ccc(Nc3nc(C)cc(N4CCCC4)n3)cc2)cc1 | 65% (active) | 56% (active) | -1 | 101% (active) | inactive | inactive | inactive | inactive |
| CC(=O)N[C@H](C(=O)Nc1ccc(-c2cccc(-c3nc4c(C)cccc4[nH]3)c2)cc1)C(C)C | 10% | 9% | 2 | 89% (active) | inactive | inactive | inactive | inactive |
| COc1ccc(-c2nccc(NC(N)=NCc3ccccc3)n2)cc1 | 21% | 27% | 1 | 83% (active) | inactive | inactive | inactive | inactive |
| CCCNCCc1ccc(NS(=O)(=O)c2cccc(-c3ccc(Cl)cc3)c2)cc1 | 36% | 36% | 0 | 101% (active) | inactive | inactive | inactive | inactive |
| Nc1nc(N)c2nc(C3CC=CCC3)c(N)nc2n1 (stereo not drawn) | 0% | 67% (active) | -5 | 95% (active) | inactive | inactive | inactive | inactive |
| CCCC(=O)Nc1ccc(OCCCN(Cc2ccccc2F)c2ccc(C#N)c(C(F)(F)F)c2)cc1 | 93% (active) | 7% | 1 | 89% (active) | inactive | inactive | inactive | inactive |
| COc1ccc(-n2nc(C)c3c2NC(=O)CC3c2ccccc2OCc2ccc(F)cc2)cc1 (stereo not drawn) | 65% (active) | 53% (active) | 7 | 93% (active) | inactive | inactive | inactive | inactive |
| COc1ccc2nc(C)cc(NN=Cc3ccccc3[N+](=O)[O-])c2c1 | 99% (active) | 2% | -2 | 101% (active) | inactive | inactive | inactive | inactive |
| O=C(Nc1ccc2nc(-c3ccc4nc(NC(=O)C5CCCCC5)sc4c3)[nH]c2c1)C1CCCCC1 | 68% (active) | 84% (active) | -9 | 100% (active) | inactive | inactive | inactive | inactive |
| O=C(NC1CC1)c1cnc(N2CCC(OCc3ccccc3)CC2)c(Cl)c1 | 71% (active) | -5% | -2 | 90% (active) | inactive | inactive | inactive | inactive |
| CN(C)c1ccc(-c2ccc(C(=O)NC3CCN(Cc4ccccc4)CC3)s2)cc1 | 10% | 20% | -3 | 92% (active) | inactive | inactive | inactive | inactive |
| CC(C)CNCc1cccc(-c2cccc(CN(CCCN3CCN(C)CC3)C(=O)CCC3CCCC3)c2)c1 | 96% (active) | 45% | -7 | 100% (active) | inactive | inactive | inactive | inactive |
| CN(C)CCn1cc(C(=O)c2cc(Cl)ccc2O)cc1-c1nc2ccccc2c(=O)[nH]1 | 87% (active) | 16% | -3 | 99% (active) | inactive | inactive | inactive | inactive |
| COc1cc(C(=O)Nc2cccc(-c3nc4ccccc4[nH]3)c2)cc(OC)c1OC | 41% | 25% | -3 | 99% (active) | inactive | inactive | inactive | inactive |
| COc1ccc(-c2csc(N(CCCN(C)C)C(=O)c3cc4c(C)nn(-c5ccccc5)c4s3)n2)cc1 | 16% | 100% (active) | -2 | 102% (active) | inactive | inactive | inactive | inactive |
| Cc1cc(Nc2ncc3c(n2)N(C2CCC2)CC3)ccc1N1CCN(C)CC1 | 100% (active) | 27% | -2 | 101% (active) | inactive | inactive | inactive | inactive |
| CC(C)Sc1nc2c(c(=O)n1Cc1ccco1)C1(CCCC1)Cc1ccccc1-2 | 10% | 8% | 4 | 98% (active) | inactive | inactive | inactive | inactive |
| COc1cc(C)cc(CN2CCC(Cc3ccccc3)CC2)c1O | 94% (active) | 35% | 0 | 97% (active) | inactive | inactive | inactive | inactive |
